# From PubChem BioAssay
# Assays:
# [1] = test system: Human papillomavirus type 1a protein E7 (residues 44-93); test: HPV1a E7 fragment binders on microarrays, primary screen, biochemical, small-molecule microarray, residues 44-93, 635 nm fluorescence (AID 1108); details: small-molecule microarray binding, fluorescence 635 nm; higher = more signal;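 also: E7 fragment applied at 1 µg/mL in TBST for 1 h at 4 C; score combines spot fluorescence with its signal to noise ratio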
# [2] = modulators of HCV replicon luciferase signal, primary screen, HCV replication inhibitor project, Huh7 cells, luciferase reporter (AID 1109); details: 48 h, higher = more signal;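 also: huh7 hepatoma cells harbouring a luciferase neomycin HCV replicon reporter; luciferase luminescence as measure of HCV replicon replication; test concentration not given here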
# [3] = target: Left-right determination factor 2 (Homo sapiens) (UniProt O00292); test: LEFTY2 binders on small-molecule microarrays, primary screen, biochemical, small-molecule microarray, 635 nm fluorescence scan (AID 1110); details: LEFTY2 binding, higher = more signal
# [4] = target: Calmodulin-1 (Homo sapiens) (UniProt P0DP23); test: CALM1 binders on microarrays, EGTA buffer, profiling panel, biochemical, small-molecule microarray, Cy5-labelled CALM1 (AID 1111); details: Cy5-CALM1 binding fluorescence, higher = more signal;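 also: labelled calmodulin applied in Tris saline Tween buffer holding calcium plus EGTA and DTT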
# [5] = target: Calmodulin-1 (Homo sapiens) (UniProt P0DP23); test: calcium-bound CALM1 binders on microarrays, profiling panel, artefact control for SMM control-protein annotation, biochemical, small-molecule microarray, Cy5-labelled CALM1, plus calcium (AID 1112); details: Cy5-CALM1 binding fluorescence, higher = more signal;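 also: score merges spot fluorescence with signal to noise from triplicate slides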
# [6] = small-molecule microarray binders of probe aWnt5a, primary screen, biochemical, biotinylated probe, 635/667 nm fluorescence (AID 1113); details: higher = more signal;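 also: score merges 667 nm fluorescence intensity with signal-to-noise per printed feature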
# [7] = small-molecule microarray binders of probe aShh, primary screen, biochemical, biotinylated probe, 635/667 nm fluorescence (AID 1114); details: higher = more signal;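 also: probe is biotin-labelled aShh protein from a stem cell growth factor screen; measures binding of labelled protein to compounds printed on the slide; score merges feature fluorescence at 667 nm with signal-to-noise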
# [8] = small-molecule microarray binders of probe aNog, primary screen, biochemical, biotinylated probe, 635/667 nm fluorescence (AID 1115); details: higher = more signal;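 also: probe is biotinylated aNog protein used at 0.15 µg/mL for 1 h at 4 C; z-score combines 667 nm fluorescence of each spot with its signal to noise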
# [9] = target: Torsin-1A-interacting protein 1 (Homo sapiens) (UniProt Q5JTV8); test: LAP1 binders from COS7 cell lysate, primary screen, small-molecule microarray, 635/667 nm fluorescence (AID 1116); details: COS7-hLAP1 lysate binding, 635 nm fluorescence, higher = more signal
# [10] = target: Alpha-bungarotoxin (Bungarus multicinctus) (UniProt P60615); test: alpha-bungarotoxin binders on microarray, profiling panel, artefact control for SMM control protein annotation, biochemical, small-molecule microarray, Alexa647 label, 635/667 nm fluorescence (AID 1117); details: alpha-BTX-A647 binding fluorescence, higher = more signal
# Sequence of Alpha-bungarotoxin (Bungarus multicinctus) (P60615 whole entry, looked up): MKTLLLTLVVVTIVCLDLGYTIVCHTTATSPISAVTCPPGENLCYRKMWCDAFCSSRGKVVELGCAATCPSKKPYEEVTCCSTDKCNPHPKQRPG
# Sequence of Left-right determination factor 2 (Homo sapiens) (O00292 whole entry, looked up): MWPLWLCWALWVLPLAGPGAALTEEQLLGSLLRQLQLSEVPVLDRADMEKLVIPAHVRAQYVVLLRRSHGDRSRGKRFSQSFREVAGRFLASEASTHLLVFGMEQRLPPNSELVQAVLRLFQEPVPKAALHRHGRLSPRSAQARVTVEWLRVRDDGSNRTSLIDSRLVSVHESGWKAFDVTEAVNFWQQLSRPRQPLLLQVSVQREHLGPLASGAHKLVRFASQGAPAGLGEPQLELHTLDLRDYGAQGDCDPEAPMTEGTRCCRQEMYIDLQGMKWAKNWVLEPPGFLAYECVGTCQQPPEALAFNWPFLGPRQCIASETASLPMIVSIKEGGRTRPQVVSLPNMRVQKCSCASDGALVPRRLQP
# Sequence of Torsin-1A-interacting protein 1 (Homo sapiens) (Q5JTV8 whole entry, looked up): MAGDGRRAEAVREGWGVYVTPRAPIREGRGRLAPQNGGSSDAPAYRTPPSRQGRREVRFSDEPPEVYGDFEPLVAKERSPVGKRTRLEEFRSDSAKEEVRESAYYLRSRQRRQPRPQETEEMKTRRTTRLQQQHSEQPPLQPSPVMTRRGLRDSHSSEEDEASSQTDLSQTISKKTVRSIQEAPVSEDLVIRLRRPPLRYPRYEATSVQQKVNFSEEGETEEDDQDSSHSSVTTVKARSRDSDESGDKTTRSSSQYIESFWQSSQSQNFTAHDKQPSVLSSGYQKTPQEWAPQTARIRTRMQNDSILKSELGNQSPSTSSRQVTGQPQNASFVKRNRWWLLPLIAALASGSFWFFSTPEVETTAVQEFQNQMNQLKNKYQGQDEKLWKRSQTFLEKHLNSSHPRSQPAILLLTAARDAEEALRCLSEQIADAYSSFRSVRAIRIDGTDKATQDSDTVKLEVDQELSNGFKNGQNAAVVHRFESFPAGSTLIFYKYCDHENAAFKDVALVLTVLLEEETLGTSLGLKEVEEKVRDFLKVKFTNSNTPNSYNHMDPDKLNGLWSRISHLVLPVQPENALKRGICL
SMILES,composite z-score [1],z-score [2],composite z-score [3],composite z-score [4],composite z-score [5],composite z-score [6],composite z-score [7],composite z-score [8],composite z-score [9],composite z-score [10]
C=CCNC(=O)[C@@H]1[C@H]2C(=O)O[C@H](c3ccccc3)[C@H](c3ccccc3)N2[C@H](c2ccc(OCCO)cc2)[C@@]12C(=O)N(C(=O)OCCOC)c1ccc(C#CC3(O)CCCCCC3)cc12,0.692,-2.29,0.507,1.82,1.11,0.0267,0.293,0.166,1.2,1.97
CCOC(=O)C1=CC[C@@H](c2ccc(-c3ccc(OCc4ccccc4)cc3)c(OC)c2)N(S(=O)(=O)c2ccc(C)cc2)[C@H]1c1ccccc1,1.39,-1.76,0.4,1.64,0.126,0.0279,-0.0171,-0.226,0.373,1.27
Cc1ccc(N2C(=O)c3ccccc3[C@@H](C(=O)NCc3ccccc3)[C@@H]2c2ccc(CO)cc2)nc1,-0.752,-0.139,-0.292,-0.869,-0.313,-0.148,0.901,-0.361,0.776,-0.326
C[C@@H]1NC(=O)[C@H](Cc2ccccc2)NC(=O)[C@@]23C(=O)N[C@@H](Cc4ccccc4)C2[C@H](C)[C@@]2(C)O[C@H]2C3/C=C/C/C=C\CNC1=O (stereo not given in full),-2.69,-1.06,-0.122,-0.472,-1.06,-0.124,-0.0474,-0.238,0.0403,-0.576
N#Cc1ccc(NN2C(C(O)CCc3ccccc3)C=CC3C(=O)N(c4ccccc4)C(=O)C32)cc1 (stereo not given),-0.317,-0.123,-0.111,1.59,0.0484,0.0785,0.108,-0.428,2.95,0.969
CCCC=C(CCC)[C@@H](NS(=O)(=O)c1ccc(C(F)(F)F)cc1)c1ccc(-c2ccccc2)cc1,1.32,-1.08,0.34,1.06,0.878,0.145,0.217,0.157,0.0541,0.709
C=CCN1C(=O)[C@]2(O[C@H](CCn3cc(CCO)nn3)[C@@H]([Si](C)(C)c3ccc(OC)cc3)[C@@H]2C)c2cc(NC(=O)c3ccc(OC)cc3)ccc21,1.09,-3.44,0.774,0.289,0.336,-0.124,0.166,0.188,0.573,1.19
COCC(=C=CC[C@H](O)c1ccc(OCCO)cc1)C[C@H](O)c1ccccn1,0.131,-0.932,-0.454,-0.581,-0.705,-0.186,0.235,0.0516,0.925,-0.458
COc1ccc([Si](C)(C)[C@@H]2[C@@H](CCO)O[C@]3(C(=O)N(Cc4ccccc4)c4ccccc43)[C@H]2C)cc1,0.566,-1.84,0.224,0.398,0.49,-0.148,-0.217,0.202,0.526,0.124
C=CCC(OC(C)=O)[C@@H]1[C@@H](N(Cc2cc3ccccc3o2)C(=O)Cc2ccc(F)cc2)c2cc(OCCCO)ccc2N1C(=O)c1ccc(-c2ccccc2)cc1 (stereo not given in full),-0.524,0.591,-0.159,-0.302,1.14,-0.154,0.0141,0.389,-0.467,0.208
COC(=O)Cn1c(C(=O)N2CCCC2)cc2c1C[C@H]1CN(C(=O)c3ccccc3)[C@@](Cc3ccccc3)(C(=O)OC)[C@@H]21,0.225,-1.02,-0.0875,0.79,0.589,-0.006,0.0639,-0.374,0.261,0.236
